Sfp PPTase inh: blocks B. subtilis Sfp PPTase activity; Biochemical Sfp PPTase activity, qHTS; Potency, µM, inactives show largest response in the series, negative = inhibition, usual class: inhibitors; 310,000 compounds, 3.5% hits; AID 1490;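 further: the enzyme is Sfp with the accession as filed and its product quenches rhodamine fluorescence; 0% = enzyme reaction without inhibitor and -100% = no enzyme wells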
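With Hepes-Na pH 7.6 buffer containing 10 mM MgCl2, Sfp (15 nM) modified BHQ-2-YbbR (12.5 uM) using rhodamine-CoA (5 uM). Two reads 30 minutes apart at 525/598 nm yielded each well's rate.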
Gal4-VP16 FLuc: counter-screen for ROR gamma inhibitors: Gal4-VP16 reporter; 310,000 compounds, 3.5% hits; AID 2546; Drosophila S2 Gal4-VP16 UAS-luciferase, luminescence, 20 h; Potency, µM (highest dose often 53.6 µM), for inactives: at the top dose activity, negative = inhibition, usual class: inhibitors;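 further: Gal4-VP16 expression switched on by copper sulfate through the metallothionein promoter; on the % scale 0 is the no-effect control and ±100 the full control effect; nearly all actives have a fitted effect of over 50% in size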
RORg inh: inhibitors of mouse ROR gamma transcriptional activity; 310,000 compounds, 5.4% hits; Drosophila S2 Gal4-RORgamma UAS-luciferase reporter, 20 h; AID 2551; P51450; Potency, µM (top dose mostly 53.6 µM), inactives show at the highest dose activity change, negative = inhibition, usual class: inhibitors; further: on the % scale 0 is the no-effect control and ±100 the full control effect; nearly all actives have a fitted effect of over 60% in size
Target sequence (P51450 whole entry, looked up, the tested form may be a part): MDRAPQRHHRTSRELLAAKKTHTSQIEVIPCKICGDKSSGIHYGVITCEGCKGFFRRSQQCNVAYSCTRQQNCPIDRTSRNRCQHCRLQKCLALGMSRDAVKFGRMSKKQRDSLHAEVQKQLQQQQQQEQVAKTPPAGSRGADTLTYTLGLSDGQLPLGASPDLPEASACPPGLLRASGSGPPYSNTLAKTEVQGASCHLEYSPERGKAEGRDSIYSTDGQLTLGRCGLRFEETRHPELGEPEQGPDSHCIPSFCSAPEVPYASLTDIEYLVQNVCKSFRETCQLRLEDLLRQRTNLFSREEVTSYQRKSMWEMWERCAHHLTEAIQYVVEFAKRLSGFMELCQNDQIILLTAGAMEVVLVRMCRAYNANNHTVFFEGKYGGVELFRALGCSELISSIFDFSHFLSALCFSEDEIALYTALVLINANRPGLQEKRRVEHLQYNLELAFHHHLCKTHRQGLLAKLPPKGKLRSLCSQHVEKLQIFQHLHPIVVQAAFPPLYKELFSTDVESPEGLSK
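Drosophila S2 cells stably expressing Gal4-DBD/mouse RORγ fusion under metallothionein promoter plus UAS-luciferase; compound 1 h, then 700 uM CuSO4 induction for 20 h at ambient temperature; inhibition read as reduced luminescence.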
ClpP mod: qHTS Assay for Activators of ClpP | ATP-dependent Clp protease proteolytic subunit (Bacillus subtilis (strain 168)), P80244 | purified B. subtilis ClpP, FRET peptide cleavage, 20 min | 340,000 compounds, 1.9% hits | AID 651965, 2013 | Potency, µM (doses to about 57.5 µM), for the others: at the highest dose activity change, negative = active; active means well fitted falling curve with a large enough effect; inconclusive means small, poorly fitted or top-dose-only effect; inactive means no such curve, though single readings can be large or run the other way; further: the source files actives as falling curves though it sought activators and does not explain the sign; nearly all actives have a fitted effect of over 65% in size
Target sequence (P80244 whole entry, looked up): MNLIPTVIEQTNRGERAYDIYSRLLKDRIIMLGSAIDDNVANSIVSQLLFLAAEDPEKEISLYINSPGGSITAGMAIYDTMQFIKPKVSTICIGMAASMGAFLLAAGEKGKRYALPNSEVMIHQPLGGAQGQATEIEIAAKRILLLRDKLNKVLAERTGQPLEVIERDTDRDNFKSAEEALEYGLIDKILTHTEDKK
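FRET quenching reversal measured ClpP activation: 10 microg/mL B. subtilis ClpP at pH 8 with the FRET-FV decapeptide, read at 430 nm after 320 nm excitation. The 20-min minus 0-min signal was scaled between DMSO/no-enzyme wells and ADEP (5.8 microM final).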
Epigenetic derep: regulators of epigenetic silencing causing reporter derepression in mouse cells; murine LDR cells, GFP reporter derepression, 30 h; Potency, µM (highest dose often 53.9 µM), inactives show top-dose GFP activation, actives largely listed as activators; 280,000 compounds, 0.2% hits; AID 1865; further: % of control where 0% means no effect; nearly all actives have a fitted effect of over 60% in size
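Derepression of a silenced CMV-GFP reporter in murine LDR cells is scored by enumerating GFP-positive cells with a laser-scanning microplate cytometer after 30 hours of treatment at 37 C.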
PINK1 modulator: PINK1 expression modulation; 410,000 compounds, 0.2% hits; Potency, µM (top dose mostly 76.6 µM), inactives show at the highest dose activation (PINK1 increase), most hits filed as activators; AID 624263; PINK1 immunofluorescence, high-content cytometry, 24 h; active means well fitted activation curve with a large enough effect; inconclusive means small, poorly fitted or top-dose-only effect; cell line not stated here; further: % of control where 0% means no effect; nearly all actives have a fitted effect of over 65% in size
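A stable cell line was treated with compounds at 5 concentrations for 24 hours, with CCCP as control. PINK1 levels and mitochondrial localization were measured by immunofluorescence with mitochondrial, cell and nuclear markers after fixation, read by laser-scanning cytometry.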
An asterisk follows results filed as active; u = inconclusive; x = not tested or not shown; [ ] = another dose, or the depositor's remark. The list is not random: actives were taken first. Their share in the collection is about 8.1%. Unless noted, the call rests on the fitted dose curve; in most records, active means well fitted curve in the direction sought with a large enough effect; inconclusive means small, poorly fitted or top-dose-only effect, or another doubt; inactive means no such curve, though single readings can be large; an effect the other way counts as inactive or inconclusive. Potency means the concentration at half of the fitted maximal effect.

SMILES	Sfp PPTase inh	Gal4-VP16 FLuc	RORg inh	ClpP mod	Epigenetic derep	PINK1 modulator
Cc1cnn(CCC(=O)NNC(=S)NCC(C)C)c1	4%	3.2µM*	0.56µM*	1%	0%	2%
CCc1ccc(NC2=NCC(c3ccccc3)S2)cc1 (stereo not drawn)	-18%	u	8.9µM*	x	1%	u
CCOC(=O)Nc1cc(=O)c2ccccc2o1	-9%	8%	32%	32µM*	-1%	9%[38.3 µM]
CC(=O)C1=C(S(=O)(=O)c2ccc(C)cc2)CS(=O)(=O)C1	5.6µM*	6%[10 µM]	u	x	4%	11%
O=C(CN1CCN(C(=O)c2ccco2)CC1)N1CCc2[nH]c3ccccc3c2C1	35µM*	5%	2%	x	-1%	2%
Cc1ccc(-c2cc3nc(C)cc(NCc4ccco4)n3n2)cc1	u	u	u	28µM*	2%	17%[38.3 µM]
CSc1nsc(SC)c1NC(=O)OCC1CCCO1 (stereo not drawn)	56µM*	-4%	-12%	0%	1%	5%[38.3 µM]
CCOc1ccc(CNC(=O)CCS(=O)(=O)c2cc3c4c(c2)CCN4C(=O)CC3)cc1	x	x	x	-1%	0%	-1%
COc1ccc(N2CC(NC(=O)COc3ccc4ccccc4c3)CC2=O)cc1OC (stereo not drawn)	x	x	x	0%	6%	-1%
CC1CN(C(=O)Cn2cnc3c2c(=O)n(C)c(=O)n3C)CC(C)O1 (stereo not drawn)	15%	-3%	-1%	0%	-1%	1%
CC(C)c1c(C(=O)N2CCN(CCO)CC2)cnn1-c1nccc(-c2cccs2)n1	x	x	x	x	x	0%
COc1ccc(C2OC34CCCCC3C(C#N)(C#N)C2(C#N)C(=N)O4)cc1 (stereo not drawn)	-5%	3%	-1%	11µM*	0%	0%
CCc1ccc(-n2nc3cc(C)c(NC(=O)c4cccc5ccccc45)cc3n2)cc1	x	x	x	-10%	5%	-2%
Cc1cc(/C=N/NC(=O)c2cccc(F)c2)c(C)n1-c1ccccc1	6%	13µM*	5.6µM*	-11%	-1%	10%
O=C(CCCCCn1c(=S)[nH]c2cc3c(cc2c1=O)OCO3)N1CCN(Cc2ccccc2)CC1	7%	x	-5%[0.365 µM]	-2%	3%	0%
COC(=O)c1cc(OC)c(OC)cc1NC(=S)NC(=O)c1ccco1	-25%	-24%	8.9µM*	0%	x	2%
Cc1ccc(CN2C(=O)CN(C3CCC(C)CC3)C(=O)C2c2ccc(F)cc2)cc1 (stereo not drawn)	x	x	x	-1%	0%	1%
Cn1c(=O)c(-c2cccs2)nc2cnc(OCc3ccccc3)nc21	7%	3%	-2%	x	x	0%
CC1(C)CC(=O)C2=C(C1)N(c1ccc(F)cc1)C(=O)NC2(C(F)(F)F)C(F)(F)F	1%	-7%	11µM*	-1%	-1%	1%[38.3 µM]
Cc1csc(SCC(=O)c2c(N)n(CC(C)C)c(=O)n(C)c2=O)n1	1%	3%	9%	1%	-1%	12%[38.3 µM]
Cc1cccc(-n2c(C)cc(/C=N/NC(=O)c3cccc([N+](=O)[O-])c3C)c2C)c1	21%	u	7.9µM*	1%	6%	4%
C=CCSC1=C(C#N)C(c2ccccc2OC)CC(=O)N1 (stereo not drawn)	56µM*	-2%	11%	-4%	7%	0%
CCCN(CCC)CCCNC(=O)c1cn(CCOC)c(=O)c2c1c1ccccc1n2C	-26%	0%	17%	14µM*	-2%	29%[38.3 µM]
O=C(NCC1Cc2cccc(-c3ncccn3)c2O1)C1CCOC1 (stereo not drawn)	x	x	x	x	x	0%
CCOC(=O)c1c(C)[nH]c(N=Nc2ccc(OC)cc2)c1C	50µM*	-7%	-40%	-2%	-4%	1%
SMILES	Sfp PPTase inh	Gal4-VP16 FLuc	RORg inh	ClpP mod	Epigenetic derep	PINK1 modulator
Cc1ccc(Cl)cc1NC(=O)CSc1nnc(C)n1-c1ccccc1	8%	5.6µM*	4µM*	1%	-2%	0%[38.3 µM]
COc1cccc(CNC(=O)c2ccc3c(c2)nc2n3CCOC2)c1OC	x	x	x	-1%	6%	1%
CC(C)CNC(=S)NNC(=O)CC(C)O (stereo not drawn)	0%	0%	0%	x	-1%	3%
O=[N+]([O-])c1cccc(-c2nc(-c3ccccn3)no2)c1	-5%	u	11µM*	0%	0%	-1%
C/C(=N\NC(=S)NCCc1ccccc1)c1cccc(Br)c1	-3%	u	4.5µM*	-2%	1%	4%
Cc1cccc(-c2nc(=S)c3c(n2Cc2ccco2)CCCC3)c1	20µM*	u	11µM*	-1%	-1%	-5%[38.3 µM]
COc1ccc(Cn2cnc3c(N)c(C)c(C)cc32)cc1	1%	-15%	-27%	x	1%	-1%
Nc1ccccc1-c1ccccc1N	-5%	-14%	-4%	7.9µM*	-1%	-5%
CC(NC(=O)/C=C/c1ccco1)c1nc2ccccc2n1Cc1ccccc1F (stereo not drawn)	u	u	-36%	3%	0%	2%
Cc1ccc(S(=O)(=O)N(C)C)cc1NC(=S)N(CCC#N)Cc1cccnc1	u	u	-28%	x	0%	-2%
CCc1c2c(nc3cccc(OC)c13)OC(CC)C2 (stereo not drawn)	12%	7%	-11%	x	2%	x
O=C(COc1ccccc1F)Nc1ccc(Cl)c(-c2nc3ccccc3[nH]2)c1	x	x	x	u	-2%	1%
Cc1ccc(-n2cc(-c3ccccc3)[nH]c2=O)cc1F	5%	3%	31%	-8%	-2%	-3%
CCOC(=O)Cn1c(CN2CCc3ccccc3C2)nc2c1c(=O)n(C)c(=O)n2C	23%	4µM*	-31%	-4%	1%	0%
CC(C)n1cc(/C=N/Nc2ccc(C(=O)O)cc2)c2ccccc21	-9%	0.32µM*	0.032µM*	x	x	-1%
CCOC(=O)C(CCCOc1ccc(C)cc1)C(=O)OCC	9%	-20%	33%	1%	1%	1%
CCCn1c2ccccc2c2cnn(CC(=O)Nc3ccc(C)cc3Br)c(=O)c21	x	x	x	-4%	-1%	u
COc1cc(/C=C2\SC(=O)N(CC(=O)Nc3cccc(C)c3)C2=O)ccc1OC(C)C(=O)O (stereo not drawn)	x	x	x	x	x	-2%
Cc1nn(-c2cc(C)c3ccccc3n2)c2c1C1C(C2)C1(C)C (stereo not drawn)	4%	18µM*	0.71µM*	-29%	-1%	9%[38.3 µM]

Assay outcomes (PubChem)
